Experimental data published in the supplement of paper PMC6992640.
± gives the standard deviation of the averaged measurements.

Experiments:
Assay in all cases: cell viability (% of vehicle); higher = less cytotoxic
Details in all cases: 10 µM; 72 h
HCI01 = test system: HCI01 (cells of a triple-negative basal-like breast cancer xenograft)
HCI03 = test system: HCI03 (cells of an ER-positive luminal breast cancer xenograft)
HCI09 = test system: HCI09 (cells of a triple-negative luminal androgen receptor type breast cancer xenograft)
HCI11 = test system: HCI11 (cells of an ER-positive luminal breast cancer xenograft)
HCI13 = test system: HCI13 (cells of an ER-positive luminal breast cancer xenograft)
HCI16 = test system: HCI16 (cells of a triple-negative basal-like breast cancer xenograft)
UCD52 = test system: UCD52 (cells of a triple-negative basal-like breast cancer xenograft)
WHIM2 = test system: WHIM2 (cells of a triple-negative basal-like breast cancer xenograft)
WHIM30 = test system: WHIM30 (cells of a triple-negative basal-like breast cancer xenograft)
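Note: PDX cells carrying CMV promoter-driven luciferase, viability read as total photon flux per second by IVIS imaging following D-luciferin, vehicle control 0.1% DMSO.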

SMILES	cell viability (HCI01)	cell viability (HCI03)	cell viability (HCI09)	cell viability (HCI11)	cell viability (HCI13)	cell viability (HCI16)	cell viability (UCD52)	cell viability (WHIM2)	cell viability (WHIM30)
CCOC(=O)C(CCc1ccccc1)NC(C)C(=O)N1CCCC1C(=O)O.O=C(O)C=CC(=O)O (stereo not given) [Enalapril Maleate]	128 ± 31	126	101 ± 2.9	72.3	102 ± 8.6	120	120 ± 4.4	116 ± 15	104 ± 3
CCCCCOc1ccc(-c2cc(-c3ccc(C(=O)NC4CC(O)C(O)NC(=O)C5C(O)C(C)CN5C(=O)C(C(O)CC(N)=O)NC(=O)C(C(O)C(O)c5ccc(O)c(OS(=O)(=O)[O-])c5)NC(=O)C5CC(O)CN5C(=O)C(C(C)O)NC4=O)cc3)no2)cc1.[Na+] (stereo not given) [Micafungin sodium]	104 ± 7.9	96.4	85.7 ± 5.6	92.6	113 ± 4	93.3	75.7 ± 12	39.4 ± 2.2	99 ± 12
c1ccc2[nH]c(-c3cscn3)nc2c1 [Thiabendazole]	148 ± 9.3	160	82.8 ± 82	162	162 ± 8.2	119	167 ± 15	120 ± 13	102.2 ± 0.2
CC(C=CC1=C(C)CCCC1(C)C)=CC=CC(C)=CC(=O)O [Isotretinoin]	139 ± 2	109	91.69 ± 0.3	122	119 ± 3.2	105	190 ± 2.4	91.5 ± 10	142.94 ± 0.0078
CC(=O)Oc1cc2c(s1)CCN(C(C(=O)C1CC1)c1ccccc1F)C2 (stereo not given) [Prasugrel]	76.6 ± 67	164	114 ± 4.9	120	81.6 ± 18	122	113 ± 20	102 ± 28	112 ± 16
CCCC(=O)OCOC(=O)C1=C(C)NC(C)=C(C(=O)OC)C1c1cccc(Cl)c1Cl (stereo not given) [Clevidipine Butyrate]	106.5 ± 0.58	126	104 ± 19	112	105 ± 6.6	88.1	92.2 ± 1.5	100 ± 6.3	91 ± 2.4
CS(=O)(=O)O.Cc1ccc(N(CC2=NCCN2)c2cccc(O)c2)cc1 [Phentolamine Mesylate]	112 ± 14	116	118 ± 7.2	112	124 ± 11	101	99.5 ± 6.4	93.5 ± 12	137 ± 12
Cn1c(=O)c2[nH]cnc2n(C)c1=O.Cn1c(=O)c2[nH]cnc2n(C)c1=O.NCCN [Aminophylline]	98 ± 18	95.2	93.6 ± 9.1	99.4	101 ± 5.1	75.8	72 ± 16	97.4 ± 7.5	92.5 ± 24
CCOc1ccc(Cc2cc(C3OC(CO)C(O)C(O)C3O)ccc2Cl)cc1 (stereo not given) [Dapagliflozin]	112 ± 8.7	113	89.6 ± 9.1	110	107 ± 18	128	78.8 ± 4.8	84 ± 6.9	103 ± 24
[I-].[K+] [Potassium Iodide]	98.5 ± 37	134	97 ± 8.2	97.4	169 ± 3.2	127	102 ± 6.1	82 ± 5.4	121 ± 7.5
COc1ccc2c(c1OC)C(=O)OC2C1c2c(cc3c(c2OC)OCO3)CCN1C.Cl (stereo not given) [Noscapine HCl]	127 ± 6.7	114	127 ± 49	117	101 ± 6.3	117	93.7 ± 5	111 ± 18	139.5 ± 0.58
CN1CCC(=C2c3ccccc3CC(=O)c3sccc32)CC1.O=C(O)C=CC(=O)O [Ketotifen Fumarate]	120 ± 23	125	135 ± 31	102	135 ± 13	173	95.4 ± 4.4	84.4 ± 3.9	154 ± 5.5
CN1CCC(=C2c3ccccc3C=Cc3ccccc32)CC1.Cl [Cyproheptadine hydrochloride]	91 ± 16	115	83.3 ± 9	95.8	89.6 ± 1.1	90.1	79.8 ± 13	81.1 ± 14	116 ± 10
NC(=O)NO [Hydroxyurea]	62.8 ± 36	111	89.2 ± 7.3	90	113 ± 11	110	78.7 ± 4.1	96.5 ± 31	125 ± 3.9
CCOC(=O)n1ccn(C)c1=S [Carbimazole]	90.9 ± 7.9	145	95 ± 11	93.4	66.4 ± 18	101	95.5 ± 7.5	104 ± 30	135 ± 11
CCCC1CC(C(=O)NC(C(C)Cl)C2OC(SC)C(O)C(O)C2O)N(C)C1 (stereo not given) [Clindamycin]	142 ± 42	124	83 ± 23	106	76.4 ± 12	122	96.8 ± 12	117 ± 13	116 ± 7.1
CCOc1cc(C(CS(C)(=O)=O)N2C(=O)c3cccc(NC(C)=O)c3C2=O)ccc1OC (stereo not given)	161 ± 13	149	112.6 ± 0.15	121	150 ± 16	135	117 ± 13	118 ± 7.6	140 ± 16
CCCC(CCC)C(=O)O.CCCC(CCC)C(=O)[O-].[Na+] [Divalproex Sodium]	112 ± 1.5	116	96.4 ± 23	111	114 ± 41	94.5	86.1 ± 2.9	80.1 ± 16	90.4 ± 14
CN1C(C(=O)Nc2ccccn2)=C(O)c2sccc2S1(=O)=O [Tenoxicam]	122 ± 9.7	126	114 ± 24	89.7	64.9 ± 7.4	119	87.2 ± 4.1	123 ± 33	159 ± 5.4
CN(C)CCC=C1c2ccccc2CCc2ccccc21.Cl [Amitriptyline HCl]	103 ± 18	99.2	87.6 ± 6.1	83.2	105 ± 9.9	135	74.5 ± 4.4	100 ± 1.1	114 ± 2.5
